Rows were chosen to be rich in hits. Some 2.8% of all compounds tested hit in one or more screens of this group.
POLI inh = inhibitors of human DNA polymerase iota; Q9UNA4; hit rate 1% among 390,000; Potency, µM (titrated, usually from 115 µM), for inactives: at the top dose activity, negative = inhibition, actives largely listed as inhibitors; Pol iota fluorescent replication assay, 10 min; AID 588590; note: potency is the fitted concentration of half-maximal effect
Target sequence (Q9UNA4 whole entry, looked up): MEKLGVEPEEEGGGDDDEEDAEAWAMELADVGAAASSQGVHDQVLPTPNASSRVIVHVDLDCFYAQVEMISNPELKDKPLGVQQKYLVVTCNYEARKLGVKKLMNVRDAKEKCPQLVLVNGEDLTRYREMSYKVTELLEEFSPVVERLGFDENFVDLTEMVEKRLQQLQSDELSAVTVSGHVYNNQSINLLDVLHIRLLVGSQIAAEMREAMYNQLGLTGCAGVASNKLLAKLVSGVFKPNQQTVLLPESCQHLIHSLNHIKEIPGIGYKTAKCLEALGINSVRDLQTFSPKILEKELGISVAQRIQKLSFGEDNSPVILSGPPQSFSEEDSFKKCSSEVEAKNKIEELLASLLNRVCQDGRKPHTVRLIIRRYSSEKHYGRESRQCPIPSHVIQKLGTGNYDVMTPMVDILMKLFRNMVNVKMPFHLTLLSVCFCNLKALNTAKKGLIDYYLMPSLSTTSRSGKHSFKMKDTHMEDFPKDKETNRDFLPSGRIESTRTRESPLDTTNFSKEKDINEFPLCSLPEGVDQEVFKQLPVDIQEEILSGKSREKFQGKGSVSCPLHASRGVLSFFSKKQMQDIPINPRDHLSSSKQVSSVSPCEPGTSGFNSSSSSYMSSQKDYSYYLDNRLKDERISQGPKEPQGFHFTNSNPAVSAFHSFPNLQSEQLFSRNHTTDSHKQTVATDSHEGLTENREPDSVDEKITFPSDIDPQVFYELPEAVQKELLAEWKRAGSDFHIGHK
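Fluorescent replication assay read twice, at 0 min and 10 min after adding 50 nM (final) substrate. Enzyme (10 nM) and compounds were first incubated 15 min at room temperature; enzyme-free buffer wells were negative controls.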
PI5P4Ka inh = blocks human PI5P4K alpha kinase activity; hit rate 1.2% among 330,000; PI5P4Kalpha enzyme, ADP-Glo luminescence, 60 min; active compounds read low; P48426; max response, %; AID 652105; active = max response of -50% or lower; inconclusive = between -30% and -50%; inactive = -30% or higher; note: value at the top dose of about 77 µM; % is set by controls: 0 for no effect and ±100 for the full control effect
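PI5P4Kalpha ADP-Glo assay; 5 microM ATP final; 60 min RT reaction; HEPES pH 7.4/EGTA/CHAPS, 5% DMSO; controls lacking substrate or enzyme; luminescent end-point.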
POLK inh = DNA polymerase kappa (human) inhibition; hit rate 0.53% among 400,000; Q9UBT6; purified Pol kappa, fluorescent DNA synthesis assay, 10 min; Potency, µM (series often up to 107 µM), without a hit: at the top dose activity, negative = inhibition, usual class: inhibitors; note: potency is the fitted concentration of half-maximal effect; % is set by controls: 0 for no effect and ±100 for the full control effect
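Fluorescent qHTS in 1536-well format: enzyme (10 nM) and compound sat 15 min at room temperature before 50 nM substrate (final) was added. Signal taken at 0 and 10 min; no-enzyme buffer wells were negative controls.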
WRN inhibitor = inhibitors of human WRN helicase | Q14191 | WRN helicase unwinding, fluorescent forked duplex, kinetic | Potency, µM (titrated, usually from 114 µM), inactives show at the top dose activity change, negative = inhibition, hits mostly inhibitors | hit rate 0.46% among 360,000; note: potency is the fitted concentration of half-maximal effect; % is set by controls: 0 for no effect and ±100 for the full control effect; nearly all actives have a fitted effect of over 55% in size
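Fluorescence dequenching readout, ex 525 nm/em 598 nm, kinetic mode: forked duplex DNA (100 nM final) with adjacent fluorophore and quencher unwound by WRN (20 nM final) with 2 mM ATP. Compound preincubation 15 min, room temperature.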
POLH inh = blocks human DNA polymerase eta activity; Q9Y253; recombinant Pol eta, fluorescent DNA replication assay; Potency, µM (top dose mostly 114 µM), without a hit: top-dose activity change, negative = inhibition, actives largely listed as inhibitors; hit rate 1.2% among 390,000; note: potency is the fitted concentration of half-maximal effect; % is set by controls: 0 for no effect and ±100 for the full control effect
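Fluorescent replication assay: 50 nM final substrate added after a 15 min room-temperature compound preincubation with 10 nM enzyme. Signal taken at 0 min and again at 10 min.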
POLB inh = inhibitors of human DNA polymerase beta; P06746; Pol beta primer extension/strand displacement, fluorescence kinetic; Potency, µM (highest dose often 114 µM), for the others: at the top dose activity change, negative = inhibition, hits mostly inhibitors; hit rate 1.3% among 340,000; AID 485314; note: potency is the fitted concentration of half-maximal effect; % is set by controls: 0 for no effect and ±100 for the full control effect
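Pol beta (10 nM) was preincubated with compound for 15 min at room temperature. The reaction was then started with 50 nM substrate and read immediately and after a further 10 min at room temperature.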
* hit, by the source's call; ? = inconclusive; . = no result given; [ ] = another dose, or the depositor's remark. Unless noted, calls come from the whole dose curve; as a rule, active = well fitted curve in the direction sought with a large enough effect; inconclusive = small, poorly fitted or top-dose-only effect, or another doubt; inactive = no such curve, though single readings can be large; an effect the other way counts as inactive or inconclusive.

SMILES | POLI inh | PI5P4Ka inh | POLK inh | WRN inhibitor | POLH inh | POLB inh
Cc1nn(C)cc1/C=C1\SC(=S)NC1=O | -12% | -82* | -2% | -21% | -12% | 0%
Cc1ccc(OCC(=O)Nc2ccc(O)c(-c3nc4ccccc4o3)c2)cc1 | 11% | -13 | -9% | -1% | -13% | -12%
CCOC(=O)c1sc(N2N=C(C)C(N=Nc3cccc(C)c3)C2=O)nc1C (stereo unspecified) | 50µM* | ? | 89µM* | -23%[11.6 µM] | 40µM* | ?
NC(=S)N/N=C/c1cn(-c2ccccc2)nc1-c1cccnc1 | ? | -54* | -11% | -5% | -33% | -5%
CS(=O)(=O)c1ccc(C(=O)OCC(=O)N2CC(=O)Nc3ccccc32)cc1[N+](=O)[O-] | 50µM* | . | -3% | . | . | .
Cc1ccc2c(c1)c1c(c(=O)n(-c3ccccc3)c(=O)n1Cc1ccccc1C)n2C | 20% | . | -8% | . | -8% | 44%
O=C(NCc1ccco1)c1ccc2sc([C@@H]3O[C@H](CO)[C@H](O)[C@H](O)[C@H]3O)nc2c1 | . | 2 | . | 4%[57.1 µM] | . | .
Cc1ccc(/C(N)=N/OC(=O)c2cccs2)cc1 | 13% | 6 | -6% | 3% | -14% | -14%
Cc1cc(Cl)ccc1OCC(=O)OC(C)C(=O)N(C)C (stereo unspecified) | 50µM* | -10 | -17% | -19% | ? | ?
Cc1ccc(C)c(CNC(=O)c2sc3ncnc(N(C)C4CCCCC4)c3c2C)c1 | -4% | . | -5%[60.1 µM] | . | . | 2%
CCC(=O)N1CCc2cc(Br)cc(S(=O)(=O)N3CCCC(C(=O)NCc4ccc(OC)cc4)C3)c21 (stereo unspecified) | -4% | . | 3% | . | 2% | -1%
CCc1ccccc1Nc1nn2c(=O)c3ccc(C(=O)NCCC4=CCCCC4)cc3nc2s1 | 56% | . | 4% | . | -11% | 1%
Cc1cc(/C=C2\SC(=S)NC2=O)cc(C)c1O | ? | -76* | -4% | -10%[11.6 µM] | -5% | ?
COc1ccc(NC(=O)c2ccco2)cc1NC(=O)COc1ccc(C)cc1C | -7% | . | 2% | . | ? | ?
CCc1nnc(N/N=C/c2cc(Br)c(O)cc2O)n1N | 8.9µM* | -69* | 1% | -9%[11.6 µM] | -13% | 0%
O=C(NCc1ccco1)c1cccn2c(=O)c3cc4ccccc4cc3nc12 | . | . | . | . | . | 14µM*
CCN(CC)CCNc1ccc(CO)c2sc3ccccc3c(=O)c12 | 20µM* | 7 | ? | -16% | -18% | 16µM*
CC(C)CCN1C(=O)c2ccc(C(=O)Nc3ccc(Br)cc3C(=O)O)cc2C1=O | ? | ? | -34% | -8%[11.6 µM] | 32µM* | -3%
CCC(C)[C@H](NC(=O)N1CC(=O)Nc2ccccc21)C(=O)N1CCC[C@H]1C(=O)O (stereo partly specified) | 79µM* | -8 | 11% | -1% | -18% | 3%
O=C(COC(=O)c1cc(-c2cccs2)nc2ccccc12)NCc1ccco1 | ? | ? | 89µM* | ? | 11µM* | 22µM*
Cc1ccc(S(=O)(=O)/N=C2\C=C(NS(=O)(=O)c3ccccc3)C(=O)c3ccccc32)cc1 | ? | ? | -13% | ? | ? | .
COc1ccc(Cl)cc1NC(=O)CN(c1cc(C)cc(C)c1)S(=O)(=O)c1c(C)n[nH]c1C | 79µM* | . | ? | . | ? | -9%
COc1ccccc1N1CCN(S(=O)(=O)c2c(C)nc3sccn3c2=O)CC1 | 27% | . | 0% | . | -18% | -1%
Cc1ccc(NC(=O)CN2C(=O)COc3ccc(S(=O)(=O)N4CCCCC4)cc32)cc1N(C)C | 31% | . | 1% | . | -10% | 21%
C#CCOCCOCCOCCNc1nc(N2CCN(C(=O)CCCCCCCCCCNC(=O)Cn3cc(C[C@@H](C)O)nn3)CC2)nc(N2CCN(C(=O)CCCCCCCCCCNC(=O)[C@@H]([C@H](C)CC)n3cc(CCCCCN)nn3)CC2)n1 | ? | ? | 15% | ? | 89µM* | .
O=c1oc2c3c4c(cc2s1)CCCN4CCC3 | 11µM* | . | ? | ? | ? | 22µM*
N#Cc1c(Nc2cccc(F)c2)sc2c(O)cc(=O)[nH]c12 | ? | -76* | -6% | -19% | -26% | ?
CCC(=O)Nc1ccc2nc3c(=O)n(C)c(=O)n(C)c3nc2c1 | 14% | . | 11% | . | -3% | 26%

Screening data from PubChem BioAssay.
